Experimental data taken from PubChem BioAssay AID1159580 (chemical genetic matrix, 2015).
Several values for one entry are separate records, joined by “and”; a condition that tells them apart may be missing. Equal entries are not always repeated. Screen size: about 5,500 compounds; about 2,000 (36%) were called active. Another 18% or so got no clear call; they are omitted. Cut-off read from the data, not from the text of the source: active = normalized growth mostly below about 0.91 (no sharp cut-off); inconclusive = no clear call, values can overlap the other calls; inactive = mostly above about 0.92. The list shows a part of the results.

Experiment: chemical genetic growth profiling, strain panel (AID 1159580);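 note: tested at 20 µM; growth read once vehicle control cultures reached saturation at 30 °C; 1 = growth at the plate median or of vehicle wells; lower values mean less growth of the strain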
Conditions: S. cerevisiae deletion strains, growth OD

Measured: normalized growth

C[C@]12CCC(=O)C=C1CCC1C2CC[C@@]2(C)C1CC[C@@H]2O (some centres not stated)
inactive: locus YAL013W, strain DEP1, hits give low values 1.01 | locus YAL021C, strain ccr4, hits give low values 0.967 | locus YAL026C, strain drs2, hits give low values 1 | locus YAL030W, strain snc1, hits give low values 0.997 | locus YBL061C, strain skt5, hits give low values 0.987 | locus YBR009C, strain hhf1, hits give low values 0.99 | locus YBR021W, strain FUR4, hits give low values 0.97 | locus YBR023C, strain chs3, hits give low values 0.988 | locus YBR171W, strain sec66, hits give low values 0.969 | locus YBR229C, strain ROT2, hits give low values 1.02 | locus YBR231C, strain swc5, hits give low values 0.99 | locus YBR279W, strain paf1, hits give low values 0.998 | locus YCL011C, strain gbp2, hits give low values 0.993 | locus YCL016C, strain dcc1, hits give low values 0.988 | locus YCL029C, strain bik1, hits give low values 1.02 | locus YCL061C, strain MRC1, hits give low values 0.993 | locus YCL069W, strain vba3, hits give low values 0.999 | locus YCR088W, strain abp1, hits give low values 1 | locus YDL005C, strain med2, hits give low values 0.989 | locus YDL035C, strain GPR1, hits give low values 0.988 | locus YDL040C, strain nat1, hits give low values 0.985 | locus YDL074C, strain BRE1, hits give low values 0.995 | locus YDL101C, strain DUN1, hits give low values 1.01 | locus YDL134C, strain PPH21, hits give low values 1.03 | locus YDL185W, strain tfp1, hits give low values 1.03 | locus YDL192W, strain arf1, hits give low values 1.03 | locus YDR001C, strain nth1, hits give low values 0.996 | locus YDR069C, strain doa4, hits give low values 0.977 | locus YDR101C, strain arx1, hits give low values 1.01 | locus YDR137W, strain rgp1, hits give low values 0.96 | locus YDR150W, strain NUM1, hits give low values 1.03 | locus YDR159W, strain sac3, hits give low values 0.963 | locus YDR162C, strain NBP2, hits give low values 0.996 | locus YDR195W, strain ref2 1.01 | locus YDR297W, strain sur2, hits give low values 0.993 | locus YDR318W, strain mcm21, hits give low values 1.02 | locus YDR334W, strain swr1, hits give low values 1.01 | locus YDR335W, strain msn5, hits give low values 0.989 | locus YDR388W, hits give low values 1.03 | locus YDR392W, strain spt3, hits give low values 0.934 | locus YDR502C, strain sam2, hits give low values 1.01 | locus YEL003W, strain gim4, hits give low values 0.983 | locus YEL037C, strain rad23, hits give low values 0.994 | locus YEL061C, strain CIN8 (second series), hits give low values 0.988 | locus YEL061C, strain CIN8, hits give low values 1.02 | locus YER015W, strain faa2, hits give low values 0.995 | locus YER016W, strain bim1, hits give low values 0.989 | locus YER110C, hits give low values 1.04 | locus YER111C, strain swi4, hits give low values 0.986 | locus YER155C, strain BEM2 (second series), hits give low values 0.981 | locus YER155C, strain BEM2, hits give low values 1.01 | locus YER167W, strain BCK2, hits give low values 1.05 | locus YFR010W, strain ubp6, hits give low values 1 | locus YGL078C, strain dbp3, hits give low values 0.985 | locus YGL086W, strain mad1, hits give low values 1.03 | locus YGL167C, strain pmr1, hits give low values 0.964 | locus YGL173C, strain kem1, hits give low values 0.967 | locus YGL227W, strain vid30, hits give low values 0.992 | locus YGL240W, strain doc1, hits give low values 0.965 | locus YGL248W, strain PDE1, hits give low values 1.02 | locus YGL253W, strain hxk2, hits give low values 0.991 | locus YGR078C, strain PAC10, hits give low values 1.02 | locus YGR135W, strain pre9, hits give low values 1.01 | locus YGR229C, strain SMI1, hits give low values 1.04 | locus YGR252W, strain gcn5, hits give low values 1.01 | locus YHR013C, strain ard1, hits give low values 1.02 | locus YHR027C, strain rpn1, hits give low values 0.997 | locus YHR030C, strain SLT2, hits give low values 1.03 and 1.13 | locus YHR079C, strain IRE1 (second series), hits give low values 1.02 | locus YHR079C, strain IRE1, hits give low values 0.993 | locus YHR094C, strain hxt1, hits give low values 1.03 | locus YHR129C, strain ARP1, hits give low values 1.03 | locus YHR142W, strain chs7, hits give low values 0.991 | locus YHR200W, strain rpn10, hits give low values 1.03 | locus YIL066C, strain RNR3, hits give low values 1.01 | locus YIL073C, strain SPO22, hits give low values 1.09 | locus YIL125W, strain kgd1, hits give low values 1.03 | locus YIR030C, strain dcg1, hits give low values 1.03 | locus YJL092W, strain hpr5, hits give low values 0.997 | locus YJL095W, strain BCK1 (second series), hits give low values 0.987 | locus YJL095W, strain BCK1, hits give low values 1.02 and 0.998 | locus YJL115W, strain asf1, hits give low values 0.994 | locus YJL129C, strain trk1, hits give low values 0.963 | locus YJL134W, strain LCB3, hits give low values 1.02 | locus YJL154C, strain vps35, hits give low values 0.997 | locus YJL164C, strain tpk1, hits give low values 1.01 | locus YJL166W, strain qcr8, hits give low values 0.986 | locus YJL168C, strain set2, hits give low values 1.02 | locus YJL187C, strain SWE1 (second series), hits give low values 1 | locus YJL187C, strain SWE1, hits give low values 0.992 | locus YJR043C, strain POL32, hits give low values 1.02 | locus YJR066W, strain TOR1, hits give low values 0.999
